The campaign covered roughly 68,000 compounds. About 2,700 (4%) showed an effect of 50% or more. For the sample, strong results were picked, then their nearest neighbours and some compounds at random.

This assay deals with Plasmodium berghei. Kind of assay: Screen against P. berghei liver stage (PbLuc), transformed with Luciferase, at 2uM. The note with it: tested at 2 uM. It is filed as functional, HepG2.
With `CCn1c(CC2CCN(S(=O)(=O)c3cccc(C)c3)CC2)nn(C)c1=O`, the INHIBITION is listed as 38.96%. Take `CCc1ncc(S(C)(=O)=O)c(C2CCCNC2)n1` (centres undefined): the INHIBITION is 18.8%.

Regarding `Cn1cnnc1S(=O)(=O)C1CCN(S(=O)(=O)c2ccc(F)c(Cl)c2)CC1`, the INHIBITION is 60.09%. For the molecule `O=C(Nc1nncs1)NC1CCCc2c1cnn2CCO` (centres undefined), the INHIBITION turned out to be 8.27%. The figure for `Cc1ccc(F)c(C(=O)N2C[C@@H](C(=O)O)[C@H](c3ccccc3)C2)c1Cl` is 16.49%; for `CN1CC(=O)N(c2ccsc2)CC12CCN(C(=O)c1ccc[nH]1)C2` (centres undefined) it is 53.98%. With `COc1cc(C#N)ccc1OC12CCCN(CC1)C2` (centres undefined), the INHIBITION worked out at 63.83%. To `Cc1ccc(CNC2CC3(CCN(CCO)CC3)c3ccccc32)s1` (centres undefined) belongs 47.05%; to `CCC(C)NC(=O)c1cccc(CNCc2csc(C(C)C)n2)c1` (centres undefined), -21.15%; to `CN(Cc1cccnc1)[C@@H]1CN(C(=O)c2ccno2)[C@@H]2CCCO[C@H]12`, -7.88%. The figure for `c1ccc2nc(CN3CCCC3c3noc(C4CC4)n3)ccc2c1` (centres undefined) is 0.74%. On to `CCCS(=O)(=O)NCc1nc(C)cc(N2CCCC2)n1`, for which the INHIBITION was found to be 15.84%.

On to `Cn1ccc(C(=O)NC2CCC23CCN(C(=O)c2ccncc2)CC3)c1` (centres undefined), for which the INHIBITION is -33.11%. To `c1ccc(CCN2CCOC(Cn3cccn3)C2)nc1` (centres undefined) belongs 23.71%; to `Cn1c(SCC2OCCc3ccccc32)n[nH]c1=O` (centres undefined), 54.53%.

Turning to `O=C(CSC1CCCC1)N1CCN(C(=O)C2CC2c2cccs2)CC1` (centres undefined), the INHIBITION was determined as 10.39%. The figure for `O=C1COc2c(cccc2C(=O)N2CCCCC2Cn2cccn2)N1` (centres undefined) is 63.93%; for `Cc1ccc(F)c(NS(=O)(=O)c2cc3c(c(C(=O)O)c2)OCCO3)c1` it is -45.83%; for `CC(=O)N(Cc1ncc(C)o1)C1CCN(CCc2cnn(C)c2)C1` (centres undefined) it is 9.83%. To `Cc1cncc(NC(=O)c2ccc(CN3CC[C@H](O)C3)cc2)c1` belongs 42.48%. For the molecule `CCN(CC)S(=O)(=O)CC(=O)N1CCc2ccc(C)cc21`, the INHIBITION was -13.17%. For `CCn1c(N)nc2cc(C(=O)N3CCC(N4CCCC4)CC3)cnc21`, the INHIBITION came out at -12.08%. To `O=C(Cn1cc(C(=O)O)ccc1=O)NCc1ccc(F)cc1Cl` belongs 9.27%; to `CN(C)CC(=O)N1CC2(CCN(S(=O)(=O)c3ccccc3)C2)C1`, 39.51%. Consider `CC(=O)N1CCC2(CC1)CN(C(=O)c1ccc3c(c1)OCO3)C2`, for which the INHIBITION was found to be 37.54%. Take `Cc1ccsc1C(=O)NC1CCN(c2cnn(C)c2)C1=O` (centres undefined): the INHIBITION is 20.14%. As for `Nc1ncc(CN2C[C@H](C3CC3)[C@@H](N)C2)cn1`, the INHIBITION came out at 64.38%. The figure for `O=C(c1cnccn1)N1C[C@@H]2CCN(c3cnccn3)C[C@@H]2C1` is 24.95%; for `Cc1cc(CCC(=O)N2CCOCC2)ccc1Br` it is 33.64%. To `O=C(NCCNc1ncccn1)NCc1cccc(OC(F)F)c1` belongs -35.22%. To `Cc1ccc(-c2cc(CNC(=O)NC3CCCCNC3=O)on2)cc1` (centres undefined) belongs 55.7%; to `COc1cc(N2CC[C@@H](O)[C@@H]2Cc2cccnc2)ncn1`, 32.21%. Regarding `Cn1ccnc1CN(Cc1ccccn1)Cc1ccccc1Cl`, the INHIBITION was -8.33%. Take `CN(CCCNC(=O)CN1CCS(=O)(=O)CC1)c1ccccc1`: the INHIBITION is -20.29%. Regarding `Cc1cnc(CN(C)C2CCN(Cc3ccc(Cl)s3)C2)o1` (centres undefined), the INHIBITION is reported as -39.39%. The figure for `O=C(NCCN1CCCCC1)c1scnc1Cl` is -9.66%; for `Cc1nc(O)c2c(n1)CCN(Cc1cc(C)sc1C)CC2` it is -0.21%; for `O[C@H]1CCN(CC2CCOC2)[C@H]1Cc1ccncc1` (some centres undefined) it is 3.56%. To `CN(C)Cc1cnc2n1CCN(C(=O)C1CC=CC1)CC2` belongs 46.27%. To `CCn1nc(CC(C)C)cc1C(=O)NCC(F)(F)F` belongs 1.04%; to `CN(Cc1cccs1)C(=O)c1ccc(=O)n(C)c1`, 7.67%. On to `Cc1cc(N2CCC(Cc3cnccn3)C2)ncn1` (centres undefined), for which the INHIBITION was -10.89%. To `CC(=O)N1CCC2(CC1)CN(C(C)=O)CC21CCNC1=O` (centres undefined) belongs 24.36%; to `CSc1ccc(C(=O)C2CCCN(C(=O)CCn3cnnn3)C2)cc1` (centres undefined), 35.13%. The figure for `Cc1ccc(C(=O)NCc2ccc(N(C)C)cc2)cn1` is 8.73%; for `Cc1nc(CN2CCN(S(=O)(=O)N3CCOCC3)CC2)oc1C` it is -9.04%; for `COc1ccc(-c2nnc(CNCCn3cccn3)o2)cc1` it is -16.99%. The figure for `COc1cc(C(C)NCc2ncccc2C)ccc1SC(F)F` (centres undefined) is -48.24%; for `c1ccc2c(c1)nc1n2[C@@H](CNCc2nccs2)COC1` it is 24.64%. In the case of `Cc1noc(C2CCN(C(=O)c3ccc(C(F)(F)F)nc3)CC2)n1`, the INHIBITION amounted to 5.05%.

As to `Cc1cnccc1N1CCCN(C(=O)CCCc2cn[nH]c2)CC1`, the INHIBITION was 9.17%. The figure for `Cc1cnc(CN(Cc2ccc(C#N)cc2F)C2CCN(C)C2)o1` (centres undefined) is 60.84%; for `Cc1nc(N2CCCC(C)C2)nc2cc(S(C)(=O)=O)ccc12` (centres undefined) it is -24.78%; for `CCOCCNC1(c2ccc(Cl)cc2)CCOCC1` it is 32.26%. The figure for `COc1ncccc1C(=O)N(C)Cc1nc(-c2ccccn2)no1` is 16.37%. To `COc1ccc([C@@H]2CN(Cc3ccncc3)C[C@H]2c2cc[nH]n2)cc1` belongs -128.75%.

With `O=C(NCCN1CCCCC1)c1ccoc1`, the INHIBITION turned out to be 6.12%. To `Cc1cccc(CN2C[C@@H]3CN(C(=O)c4ccsc4)C[C@@H]3C2=O)n1` belongs -23.78%; to `CC(C(=O)N1CCCC1)N1CCC(c2nccn2CC2CCC2)CC1` (centres undefined), -19.54%; to `CCOc1ncnc2c1CCN(S(=O)(=O)c1ccccc1)CC2`, 55.07%. To `CC1(C)[C@@H]2CC=C(CN3CCCn4nc(CCC(=O)O)cc4C3)[C@H]1C2` belongs 6.88%. The figure for `c1csc(CN2Cc3nccn3CC(Cn3cncn3)C2)n1` (centres undefined) is -43.55%; for `CC(C)OCc1ncn2c1CN(CC1CC1)CCC2` it is -13.31%; for `COc1ccc(-c2cnc(CN3CCCC3Cn3cccn3)o2)cc1` (centres undefined) it is -36.73%. With `CN(C)Cc1nnc(C2CCCN(c3nccc4ccccc34)C2)n1C` (centres undefined), the INHIBITION was determined as 63.01%. The figure for `Cc1ccc(N2CC[C@H]3O[C@@H](C(=O)N4CCCO4)CC[C@H]32)nn1` is -28.58%; for `CN(CCCc1cnn(C)c1)Cc1cc2n(n1)CCNC2` it is 19.66%; for `c1ccc(-c2nc(CN3CCOC(Cn4cncn4)C3)cs2)cc1` (centres undefined) it is 31.57%. To `CC(C)NC(=O)N1CCC(c2nnc3n2CCNC3)CC1` belongs 13.28%; to `COc1ccc(C(=O)N2CC[C@@H]3[C@H](CC2)N(C)CCS3(=O)=O)cc1`, -17.39%. To `CCCC(=O)N(Cc1ccncc1)C(C)CC` (centres undefined) belongs 52.98%. For the molecule `O=C(c1cc(C2CC2)on1)N1C[C@@H]2COC[C@]2(COc2cccnc2)C1`, the INHIBITION stood at 22.68%.

On to `Cn1c(CCNC(=O)C2CCCN(C3CCOCC3)C2)n[nH]c1=O` (centres undefined), for which the INHIBITION is -36.65%. To `CC(C)c1nnc2n1CCN(C(=O)c1ccc(CN(C)C)cc1)C2` belongs 50.72%; to `CCc1nnc2n1CCN(C(=O)CN(C)C1CC1)C2`, -3.06%; to `Cn1cc(CN2CCC3(CC2)CN(c2cccnc2)C(=O)CO3)cn1`, -56.25%. To `CC(=O)Nc1ccc(S(=O)(=O)N2CCOC(Cn3ccnc3)C2)cc1` (centres undefined) belongs 1.92%. To `Cc1noc(C)c1C(=O)N1CCC(n2cccn2)CC1` belongs 61.52%; to `CCN(Cc1ccncc1)CC1(O)CCN(C(=O)c2cccc(C)c2)C1` (centres undefined), 45.73%; to `Cc1cccc(C(=O)N2CCCC2c2c(C)n[nH]c2C)c1` (centres undefined), 41.84%.

Take `COCCC(=O)N1C[C@@H]2CC[C@H]1CN(C1Cc3ccccc3C1)C2`: the INHIBITION stood at 28.97%. `COc1ncccc1CNC(=O)NC(C)Cn1cccn1` (centres undefined): the INHIBITION turned out to be 31.7%. The figure for `O=C(O)c1nnn(Cc2cccc(C(F)(F)F)c2)c1-c1cccnc1` is 39.9%; for `CC(C)(C)NS(=O)(=O)c1cc(NC(=O)C2CC2)ccc1F` it is 62.51%; for `COc1cccc(-c2n[nH]cc2C(=O)NC(C)c2nc(C(C)C)no2)c1` (centres undefined) it is 33.9%.

Take `CCOc1ccc(OCCN2CCC(N3CCNC3=O)CC2)cc1`: the INHIBITION was 12.81%. As to `CN(C)C(=O)CN1CCC2(CCN(S(C)(=O)=O)CC2)C1=O`, the INHIBITION was 39.73%.

Consider `Cc1cccc(S(=O)(=O)N2C[C@@H]3C[C@@H](c4nc(C)no4)O[C@@H]3C2)c1`, for which the INHIBITION is given as 0.8%. Take `CCS(=O)(=O)N1C[C@@H](Oc2ccccn2)[C@H]2OCCC[C@H]21`: the INHIBITION was determined as 13.38%. As to `CC(CNC(=O)c1cc(Cl)ccc1I)N1CCCC1` (centres undefined), the INHIBITION came to 10.11%.

In the case of `CCn1ccnc1CN1CCCN(C(=O)COC2CCCC2)CC1`, the INHIBITION stood at 57.81%. Regarding `O=C(Cc1csc(-c2ccoc2)n1)NCCCN1CCCCC1`, the INHIBITION is on record as 6.85%. The figure for `CCCNC(=O)C1CCCN(Cc2csc(C(C)(C)C)n2)C1` (centres undefined) is 52.87%. For the molecule `c1cnc2[nH]c(C3CCNCC3)c(CN3CCOCC3)c2c1`, the INHIBITION stood at 26.98%. To `COc1cc(N2C[C@@H]3COC[C@]3(C(=O)NCc3ccccn3)C2)ncn1` belongs -23.31%; to `COc1ccccc1Oc1ncccc1CNC(=O)[C@@H](N)CCO`, 10.91%. To `CCN1CCN(c2ccc(CNC(=O)c3ccccc3F)cn2)CC1` belongs 20.41%; to `CC(NC(=O)CCc1nc(C(C)(C)C)no1)c1nnc2n1CCC2` (centres undefined), 64.2%; to `CC1CCN(c2nc3cn(Cc4cccc(F)c4)c(=O)c-3c[nH]2)CC1`, 12.59%. For the molecule `Cc1cc(CN2C[C@@H]3CN(C(=O)c4cccn4C)CCO[C@@H]3C2)no1`, the INHIBITION worked out at 9.45%. The figure for `CCOc1nnc(CN2CCCC(c3nc4ccccc4[nH]3)C2)s1` (centres undefined) is 53.63%; for `Cn1cc(CNCCNc2ncc(Cl)cc2Cl)cn1` it is -12.84%; for `Cc1cc(C(C)NC(=O)c2c[nH]c(=O)c(Cl)c2)c(C)o1` (centres undefined) it is 25.72%. To `CC(=O)N1CCO[C@@H]2CN(C(=O)NCc3ccccc3)CC[C@@H]2C1` belongs 11.79%.

These data come from ChEMBL document CHEMBL4513216, “Probing the Open Global Health Chemical Diversity Library for Multistage-Active Starting Points for Next-Generation Antimalarials” (ACS Infect Dis, 2020).
